Screen size: about 420,000 compounds; about 50,000 (12%) were called active. Inconclusive results (about 26%) are left out. The list comes from a sample in which actives are over-represented; it also holds similar structures and randomly drawn compounds. Values without a mark were called inactive. Calls follow the shape of the dose curve; as a rule, active = well fitted inhibition curve with a large enough effect; inconclusive = small, poorly fitted or top-dose-only effect; inactive = flat fitted curve, though single readings scatter.
Assay: qHTS for Inhibitors of human tyrosyl-DNA phosphodiesterase 1 (TDP1): qHTS in cells in presence of CPT; also: nearly all actives have a fitted effect of over 55% in size
Details: chicken DT40 Tdp1-/-;hTDP1 cells + 20 nM CPT, ATP luminescence, 48 h; series mostly up to 46.2 µM; activity change, negative = growth inhibition: at the top concentration
In short: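 Chicken DT40 Tdp1-/- cells stably complemented with human TDP1 were seeded at 400 cells/well in medium containing 20 nM camptothecin, exposed to pin-transferred compounds, and grown at 37 °C for at least 48 hr. Viability was read as ATP luminescence.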
% is scaled to controls: 0 for no effect and ±100 for the full control effect; potency is read from the fitted curve at half-maximal effect.

| SMILES | activity change, negative = growth inhibition | Potency |
| --- | --- | --- |
| Cc1ccc(-n2cnc3ncnc(-c4ccccc4)c32)cc1 | 24.9% | – |
| CCCCn1c(SCc2ncc(-c3ccccc3)o2)nc2cc(S(N)(=O)=O)ccc21 | – | 11.6 µM (active) |
| CCOc1ccccc1N1CN(Cc2ccccc2)CNC1=S | -17.4% | – |
| COc1ccc(N2CCN(CCCNC(=O)C3CCN(S(=O)(=O)N4CCOCC4)CC3)CC2)cc1 | -5.76% | – |
| O=C(COc1ccc(NC(=O)c2ccccc2[N+](=O)[O-])cc1)c1ccc(F)cc1 | -2.89% | – |
| COc1ccc(CCNC(=O)c2ccc(NC(=O)CC3SC(N4CCCCC4)=NC3=O)cc2)cc1OC (stereo not given) | -27.3% | – |
| CCNC(=S)N1CCN(CCN=CC2=C(O)CC(C)(C)CC2=O)CC1 | 3.82% | – |
| CCc1ccccc1NC(=O)/C(=C/c1ccccc1)c1ccccc1 | – | 20.6 µM (active) |
| Oc1ccc(N=Nc2nccs2)c(O)c1 | – | 10.3 µM (active) |
| O=c1[nH]nc(SCCS(=O)(=O)c2ccc(F)cc2)n1-c1ccccc1C(F)(F)F | – | 23.1 µM (active) |
| CN(Cc1nc(-c2cnccn2)no1)Cc1n[nH]c2c1CCCCC2 | -17.5% | – |
| CN(C)c1ccc(/C=C/C(=O)c2ccc(C(C)(C)C)cc2)cc1[N+](=O)[O-] | – | 23.1 µM (active) |
| Cn1cc(C2OC(=O)c3ccccc32)c2ccccc21 (stereo not given) | -26.2% | – |
| CCCCC(NC(=O)c1cccc(Br)c1)C(=O)O (stereo not given) | 2.45% | – |
| Cc1ccnc(NC(=O)CCCOc2ccccc2)c1 | 2.35% | – |
| O=C(Nc1n[nH]c(C(F)(F)F)n1)c1cccs1 | -21.7% | – |
| O=C(CCN1C(=O)c2ccccc2C1=O)Nc1cccc(F)c1 | -3.34% | – |
| Cc1ccc(Cn2c(CNC(=O)Cc3cccc(C)c3)nc3cccnc32)cc1 | – | 13 µM (active) |
| COC(=O)c1ccc(-c2nc3cc(NC(C)=O)ccc3o2)cc1 | -5.85% | – |
| CCCCNC(=O)Cn1nc(C)c(S(=O)(=O)N2CCOCC2)c1C | -16.1% | – |
| CC(=O)N/C(=N/c1nc(C)cc(C)n1)Nc1ccc(F)cc1F | 3.17% | – |
| CC(C)C(=O)Nc1ccc2c(c1)oc1ccccc12 | -28.2% | – |
| Cc1ccsc1C1C(C#N)=C(N)OC2=C1C(=O)CC(C)(C)C2 (stereo not given) | 4.55% | – |
| CCc1c(C)c2ccc(OC3CCCCC3=O)cc2oc1=O (stereo not given) | -10.3% | – |
| FC(F)(F)c1nnc2ccc(N3CCN(c4ccccc4)CC3)nn12 | -0.987% | – |

| SMILES | activity change, negative = growth inhibition | Potency |
| --- | --- | --- |
| COc1ccc(N2CC(C(=O)N[C@@H](C)C(=O)N3CCCCC3)CC2=O)cc1 (stereo not given in full) | 2.81% | – |
| CCc1ccc(NS(=O)(=O)c2ccc3[nH]cc(C(=O)NCCc4cccc(C)c4)c(=O)c3c2)cc1 | -27.2% | – |
| CC(=O)c1ccc(N=C2SCCCN2C(=O)C2CCCCC2)cc1 | -8.83% | – |
| COc1ccc(C(=O)CSc2nnc(-c3ccco3)o2)cc1 | -1.34% | – |
| CSC1=NCCN1C(=O)Cc1cccc2ccccc12 | -4.3% | – |
| O=C(CN1C(=O)c2ccc([N+](=O)[O-])cc2C1=O)Nc1nnc(C2CC2)s1 | 17% | – |
| C=C(C)CNC(=S)N/N=C/c1ccccc1OCC(=O)O | -5.81% | – |
| CC(C)(C)c1ccc(C(=O)N2CCC(C(=O)N3CCCCC3)CC2)cc1 | -27.5% | – |
| O=C(c1ccc(Cl)c(S(=O)(=O)N2CCCCC2)c1)N1CCCCCC1 | -26.3% | – |
| Cc1ccc(OCCNC(=O)CN2C(=O)NC3(CCCC3)C2=O)cc1 | 6.25% | – |
| N#Cc1ccc(C(=O)Nc2nc(-c3cccs3)c(C(=O)C(F)(F)F)s2)cc1 | – | 1.64 µM (active) |
| NS(=O)(=O)c1ccc(NC(=O)COc2ccc(S(=O)(=O)NC3CCCCC3)cc2)cc1 | -27.9% | – |
| O=C(Cc1ccc(Br)cc1)NCCN1CCOCC1 | 17.8% | – |
| CC(C)CCN(C(=O)c1csnn1)C(C(=O)NC1CCCC1)c1ccccc1 (stereo not given) | -9.08% | – |
| C/C(=N\NC(=O)Cc1ccccc1[N+](=O)[O-])c1cccnc1 | -2.49% | – |
| COc1ccc(S(=O)(=O)NCCCCOc2ccc(Cl)cc2)cc1 | – | 10.3 µM (active) |
| N#CC1=C(N)Oc2c(ccc3cccnc23)C1c1ccncc1 (stereo not given) | -20.9% | – |
| O=c1[nH][nH]c(=O)c2cc(N3CCCC3)ccc12 | 5.12% | – |
| COc1ccc(OC)c(C(=O)c2ccc(C(=O)O)cc2)c1 | -7.43% | – |
| Cc1ccc(C2=NN(C)c3nc4ccccc4n3C2)cc1 | – | 18.4 µM (active) |
| CCOc1ccc(NC(=O)c2ccc(NC(=O)CN3C(=O)C(=O)N(CC(C)C)C3=O)cc2)cc1 | -28.5% | – |
| O=Cc1cn(Cc2ccccc2)nc1-c1cccnc1 | -0.314% | – |
| Cn1c(=O)c2c(-c3ccccc3Br)n(Cc3ccccc3)cc2n(C)c1=O | – | 20.6 µM (active) |
| Cc1cc(=O)c2ccc(NC(=O)c3ccccc3)cc2[nH]1 | 4.26% | – |
| Cc1nc(-c2ccc(F)cc2)c(CC(=O)N(C)CC(=O)Nc2c(C)cccc2C)s1 | 0.646% | – |

Source: PubChem BioAssay AID686979 (National Center for Advancing Translational Sciences (NCATS), 2013)
